Bioassay records as filed in PubChem BioAssay.
The list is not random: actives were taken first. Their share in the collection is about 7.4%.
ELG1 genotox – qHTS screen for small molecules that induce genotoxicity in human embryonic kidney (HEK293T) cells expressing luciferase-tagged ELG1; HEK293T ELG1-luciferase reporter, luminescence, 16 h; Potency, µM (titrated, usually from 46 µM), for inactives: top-dose activity change, positive = activation, most hits filed as activators; 1.3% of 330,000 active; AID 504466, 2011; further: % of control where 0% means no effect; nearly all actives have a fitted effect of over 60% in size
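Reporter readout depends on ELG1 protein level, which increases with genetic stress. After 16 hr compound exposure at 37 °C, luciferase activity was quantified using ONE-Glo.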
FLuc modulator – qHTS profiling assay for firefly luciferase inhibitor/activator using purifed enzyme and Km concentrations of substrates (counterscreen for miR-21 project); AID 588342, 2011; Luciferin 4-monooxygenase (Photinus pyralis), P08659; 6.9% of 360,000 active; purified FLuc, Km substrates, luminescence inhibition; Potency, µM (doses to about 57.5 µM), inactives show at the top dose activity change, negative = inhibition, hits mostly inhibitors;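 further: plate controls were vehicle for no effect and reference inhibitor for full effect; nearly all actives have a fitted effect of over 55% in size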
Target sequence (P08659 whole entry, looked up): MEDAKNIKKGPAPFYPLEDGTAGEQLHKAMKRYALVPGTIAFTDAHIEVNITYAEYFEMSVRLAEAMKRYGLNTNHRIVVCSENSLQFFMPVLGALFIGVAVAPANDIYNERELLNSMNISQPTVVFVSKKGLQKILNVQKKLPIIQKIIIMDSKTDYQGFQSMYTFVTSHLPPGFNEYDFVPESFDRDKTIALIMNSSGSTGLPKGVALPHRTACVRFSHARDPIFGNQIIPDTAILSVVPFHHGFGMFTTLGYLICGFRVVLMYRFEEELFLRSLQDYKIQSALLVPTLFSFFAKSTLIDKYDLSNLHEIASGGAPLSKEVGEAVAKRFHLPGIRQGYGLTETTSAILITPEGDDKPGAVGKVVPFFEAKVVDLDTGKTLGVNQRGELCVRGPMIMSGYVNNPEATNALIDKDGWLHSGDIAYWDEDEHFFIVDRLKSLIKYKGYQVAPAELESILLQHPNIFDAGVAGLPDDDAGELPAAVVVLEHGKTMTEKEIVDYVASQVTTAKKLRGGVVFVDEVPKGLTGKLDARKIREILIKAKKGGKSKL
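Biochemical qHTS of compounds, final roughly 60 µM downward over six points, against 10 nM purified firefly luciferase using Km concentrations of substrates (10 uM D-luciferin, 10 uM ATP) in Tris acetate pH 7.5 buffer; luminescence output.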
p53 reactivator – qHTS assay for re-activators of p53 using a Luc reporter. 0.063% of 320,000 active. Potency, µM (series often up to 92.2 µM), without a hit: at the highest dose activity change, positive = activation, most hits filed as activators. H1299 p53-A138V BP100-luciferase reporter, luminescence, 24 h; further: % of control where 0% means no effect; nearly all actives have a fitted effect of over 45% in size
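p53-null H1299 cells stably carrying temperature-sensitive p53-A138V and a BP100-luciferase reporter were pinned with compounds (4-point, 1:5 series) and held 24 hrs at 37 deg C. Luminescence was read 10 min after detection reagent.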
Rab9 promoter act – qHTS Assay for Rab9 Promoter Activators | Potency, µM (top dose mostly 9.22 µM), without a hit: at the highest dose activation, negative = inhibition, most hits filed as activators | AID 485297, 2010 | 2.8% of 320,000 active | Huh7 Rab9 promoter-luciferase reporter, luminescence, 24 h; further: % of control where 0% means no effect; nearly all actives have a fitted effect of over 60% in size
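Rab9 promoter-driven luciferase in stably transfected Huh7 cells; 1500 cells/well rested 2 h, exposed to compound in DMSO for 24 h at 37 °C, 5% CO2. Luminescence read 10 min after adding luciferase reagent at ambient temperature.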
NPC1 prom act – qHTS Assay for NPC1 Promoter Activators; Potency, µM (top dose mostly 9.22 µM), for the others: at the top dose activation, hits mostly activators; Huh7 NPC1 promoter luciferase reporter, 24 h; 2.4% of 320,000 active; AID 485313, 2010; further: % of control where 0% means no effect; nearly all actives have a fitted effect of over 60% in size
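NPC1 promoter–luciferase Huh7 cells; 24 h compound; luminescence.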
SMN2 splice up – qHTS Assay for Enhancers of SMN2 Splice Variant Expression; HEK293 SMN2-luciferase splicing reporter, luminescence, 30-36 h; Potency, µM (series often up to 46.1 µM), for the others: top-dose activity change, positive = activation, usual class: activators; 2.8% of 210,000 active; AID 1458, 2008; further: % of control where 0% means no effect; nearly all actives have a fitted effect of over 55% in size
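qHTS luciferase splicing reporter: luminescence rises when SMN2 exon 7 is included in transfected HEK293 cells. Compound exposure lasted 30-36 h at 37C, with 4.5 mM final sodium butyrate as control, followed by a ONE-Glo read.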
An asterisk follows results filed as active. The call rests on the fitted dose curve; in most records, active means well fitted curve in the direction sought with a large enough effect; inconclusive means small, poorly fitted or top-dose-only effect, or another doubt; inactive means no such curve, though single readings can be large; an effect the other way counts as inactive or inconclusive. Potency means the concentration at half of the fitted maximal effect.

`Cc1ccccc1Nc1cc(C)c2c(O)cccc2n1` gave ELG1 genotox 0%, FLuc modulator 19µM*, p53 reactivator inconclusive, Rab9 promoter act -10%, NPC1 prom act -1% and SMN2 splice up -6%.
Screening Cc1c(NC(=O)c2ccc3c(c2)OCO3)cccc1-c1nc2ccccc2o1 returned ELG1 genotox -8%, FLuc modulator 9.5µM*, p53 reactivator -1%, Rab9 promoter act 0%, NPC1 prom act -4% and SMN2 splice up -11%.
Screening COc1cccc(-n2c(-c3cccc(F)c3)nc3c(cnn3-c3ccc(C)cc3)c2=O)c1 returned FLuc modulator -5% and SMN2 splice up -13%.
Screening CCOc1ccccc1NC(=O)c1c(NC(=O)COc2ccccc2)sc2c1CCCCC2 returned FLuc modulator 0% and SMN2 splice up -6%.
`COC(=O)c1ccc(N=NN2CCOCC2)cc1` gave ELG1 genotox inconclusive, FLuc modulator 17µM*, p53 reactivator inconclusive, Rab9 promoter act inconclusive, NPC1 prom act inconclusive and SMN2 splice up 11µM*.
Screening CCNC(=O)NC(=O)C(C)OC(=O)CCCSc1nc2ccccc2s1 (stereo not given) returned ELG1 genotox 0%, FLuc modulator -15%, p53 reactivator -18%, Rab9 promoter act -3%, NPC1 prom act 1% and SMN2 splice up -10%.
`CCn1cc(SCC(=O)N2CCOCC2)c2ccccc21` gave ELG1 genotox 18µM*, FLuc modulator inconclusive, p53 reactivator inconclusive, Rab9 promoter act inconclusive, NPC1 prom act inconclusive and SMN2 splice up inconclusive.
For CCCSCCCNC(=O)Cn1c(-c2cccs2)cc2ccccc21 the results were FLuc modulator -10%.
For O=S(=O)(Nc1cccc(-c2ccc(N3CCCCC3)nn2)c1)c1cccs1 the results were FLuc modulator 0.95µM*.
For O=C(N/N=C/c1ccncc1)c1cc2c(ccc3ccccc32)o1 the results were ELG1 genotox 3%, FLuc modulator inconclusive, p53 reactivator -4%, Rab9 promoter act 4%, NPC1 prom act 0% and SMN2 splice up -10%.
Screening CC(C)Cc1ccc(/C=C/C(=O)N2CCOCC2)cc1 returned ELG1 genotox inconclusive, FLuc modulator 11µM*, p53 reactivator 13%, Rab9 promoter act 2.2µM*, NPC1 prom act 2.8µM* and SMN2 splice up 13µM*.
Screening CCCc1cc(=O)n2[nH]c(-c3ccco3)nc2n1 returned ELG1 genotox 1%, FLuc modulator 15µM*, p53 reactivator 7%, Rab9 promoter act -2%, NPC1 prom act 6% and SMN2 splice up -12%.
For CCCCn1c(N)c(N(CC(C)C)C(=O)c2ccc(Cl)c(S(=O)(=O)N3CCCC3)c2)c(=O)[nH]c1=O the results were ELG1 genotox 0%, FLuc modulator 3%, p53 reactivator 0%, Rab9 promoter act 2% and NPC1 prom act 1%.
Screening O=C(N/N=C/c1cccnc1)c1cccc(NC(=O)c2ccc(Cl)cc2)c1 returned ELG1 genotox 3%, FLuc modulator 0%, p53 reactivator 1%, Rab9 promoter act -2% and NPC1 prom act 1%.
Screening Cc1ccc(N/C=C/C(=O)c2ccccc2)cc1Br returned ELG1 genotox inconclusive, FLuc modulator 0.6µM*, Rab9 promoter act 3.2µM* and NPC1 prom act 4µM*.
Screening O=C(CSc1nncn1-c1ccccc1)Nc1ccc(F)cc1F returned ELG1 genotox 0%, FLuc modulator 0%, p53 reactivator -4%, Rab9 promoter act -2% and NPC1 prom act 0%.
CCOc1ccc(NC(=O)CCC(=O)NNC(=O)COc2ccc(C)cc2Br)cc1 was read as ELG1 genotox inconclusive, FLuc modulator 2.1µM*, p53 reactivator 12%, Rab9 promoter act inconclusive and NPC1 prom act inconclusive.
`CC(C)(C)C(=O)Nc1nc(-c2ccccc2)ns1` gave ELG1 genotox 14%, FLuc modulator 5.4µM*, p53 reactivator inconclusive, Rab9 promoter act 0.63µM*, NPC1 prom act 0.5µM* and SMN2 splice up 1.6µM*.
Screening O=C(Nc1nnc(SCC(=O)N2CCCc3ccccc32)s1)c1cccc2ccccc12 returned ELG1 genotox -6%, FLuc modulator inconclusive, p53 reactivator 4%, Rab9 promoter act 7%, NPC1 prom act 8% and SMN2 splice up -9%.
N=C1SCC(=O)N1/N=C/c1ccccc1 was read as ELG1 genotox -20%, FLuc modulator 5.4µM*, p53 reactivator 1%, Rab9 promoter act 1%, NPC1 prom act 0% and SMN2 splice up -33%.
For COC(=O)c1c(C)[nH]c(C(=O)OCc2ccc(F)cc2)c1C the results were ELG1 genotox inconclusive, FLuc modulator 9.5µM*, p53 reactivator inconclusive, Rab9 promoter act 4µM* and NPC1 prom act 3.5µM*.
CCCCCN=Cc1c(C)[nH]n(-c2nc3ccccc3s2)c1=O was read as ELG1 genotox 2.9µM*, FLuc modulator 4.8µM*, p53 reactivator inconclusive, Rab9 promoter act inconclusive, NPC1 prom act inconclusive and SMN2 splice up 11%.
Screening CC1=NOC(=O)/C1=C/c1ccc(-c2ccc(Cl)cc2)o1 returned ELG1 genotox -13%, FLuc modulator 8.5µM*, p53 reactivator -13%, Rab9 promoter act -4%, NPC1 prom act -3% and SMN2 splice up -16%.
For CC(=O)NC(Cc1ccc(F)cc1)C(=O)NC1CCN(C(=O)Nc2ccccc2C)CC1 (stereo not given) the results were ELG1 genotox 0%, FLuc modulator 3%, p53 reactivator 4%, Rab9 promoter act -3% and NPC1 prom act 1%.
For O=C(NC1CC(=O)N(c2cccc(F)c2)C1)C1CCCC1 (stereo not given) the results were FLuc modulator 3%.
For COC(=O)c1c(C)[nH]c(C(=O)CSc2ccc(Cl)cc2)c1C the results were ELG1 genotox inconclusive, FLuc modulator 4.8µM*, p53 reactivator inconclusive, Rab9 promoter act 2.5µM*, NPC1 prom act 4µM* and SMN2 splice up 11µM*.
`CCN(CC)c1ccc(/C=C/C(=O)c2ccc(Br)cc2)cc1` gave ELG1 genotox 1%, FLuc modulator 17µM*, p53 reactivator inconclusive, Rab9 promoter act -2%, NPC1 prom act -10% and SMN2 splice up -3%.
Screening COc1cc(NC(=O)Cn2cnc3sc(C)c(S(=O)(=O)N4CCC(C)CC4)c3c2=O)cc(OC)c1OC returned FLuc modulator -1% and SMN2 splice up 4%.
